Shown is part of a subset that was picked to be rich in hits.
KDM5B inh – KDM5B demethylase inhibition; 220,000 tested, 2.6% active; Potency, µM (doses to about 57.7 µM), usual class: inhibitors; Q9UGL1; AID 1347165; KDM5B demethylase, FDH-coupled NADH fluorescence (FDH is formaldehyde dehydrogenase); active = well fitted inhibition curve with a large enough effect; note: 0% is about no effect; nearly all actives have a fitted effect of over 70% in size
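Inhibition is measured as reduced NADH fluorescence generation from FDH coupling to formaldehyde release. Truncated KDM5BΔAP at 200 nM final acts on H3K4me3 peptide (12.5 µM in substrate mix) in pH 7.5 HEPES buffer with Tween-20, 30 min, room temperature.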
* hit, by the source's call; i = inactive. Potency is the fitted concentration of half-maximal effect.

SMILES	KDM5B inh
CN(C)C(=O)c1ccc(OC2CCN(C(=O)c3ccccc3F)CC2)nc1	i
COCCNc1ncc(-c2ccc(O)cc2)c2c1OCC2	32µM*
Cc1ccc(-n2nc(C)c([C@@H]3C=C[C@@H](NCc4ccc(N(C)C)cc4)C3)c2C)cc1Cl	40µM*
Cc1ccc(-n2nc(C(=O)NCCN(C)C)c(=O)n(C)c2=O)cc1	i
CCN(CC(=O)NCc1cccs1)C(=O)C1CC(=O)N(c2cccc3ccccc23)C1 (stereo not given)	i
COc1cc(OC)cc(C(=O)Nc2cccc(-c3nnc4n3CCCC4)c2)c1	i
O=C(Nc1ccccc1)N1CCc2nc(-c3ccc(Cl)cc3)nc(-c3ccccc3)c2C1	i
O=C1NC(C(=O)NC2CCCCC2)Cn2cccc21 (stereo not given)	i
CCOC(=O)C(=O)CC(=O)c1ccc(Cl)cc1Cl	i
CN1CC2(CCCN(Cc3ccc(-c4ccccn4)cc3)C2)OC1=O (stereo not given)	i
COc1cccc(Nc2ncc3c(n2)C(C)(C(=O)N2CCN(c4ccccn4)CC2)CC3)c1 (stereo not given)	i
O=C(CCC1CCCC1)Nc1ccc2ccccc2c1	i
O=c1ncn(CC2CC2)c2ccc(-c3ccc(Cl)cc3)nc12	40µM*
O=C(CN(c1ccccc1F)S(=O)(=O)c1ccccc1)Nc1ccccc1C(=O)O	i
Cc1ccc(CN2CCCN(c3ccc(C(=O)NCc4ccc5c(c4)OCO5)cc3)C2=O)cc1	i
Cc1nn2c(c1-c1ccccc1OCc1ccccc1)N(Cc1cccnc1)CCC2	i
O=C(Nc1ccccc1)c1ccc2c(c1)OCCN(CCC(F)(F)F)C2	i
Cc1ccc2nc(CO[C@H]3CN(c4ccc(C#N)cn4)C[C@H]3F)[nH]c2c1	18µM*
Cc1cccc(-c2cn[nH]c2C2CCN(C(=O)c3ccc(C)[nH]c3=O)CC2)c1	i
CCCn1c(=O)[nH]c(=O)c2c1nc(-c1cccc(OC)c1OC)n2CCN1CCOCC1	i
COc1ccc(C(=O)Nc2ccc3c(c2)CN(Cc2ccc(OC)cc2OC)C(=O)C(C)O3)cc1 (stereo not given)	i
CC(Sc1nnc2c(Cl)cc(C(F)(F)F)cn12)c1ccccc1 (stereo not given)	i
CC(=O)c1cc(Cl)cc(Cl)c1OCC(=O)N1CCN(C(=O)c2ccco2)CC1	i
COc1ccc(C(=O)NCc2nnc3cc(-c4nc(C)no4)ccn23)cc1F	7.9µM*
CCCCn1c(SCC(=O)Nc2ccc(OC)cc2)nc2c(oc3ccccc32)c1=O	i
SMILES	KDM5B inh
O=C(Cc1cccc(F)c1)N1CCC(c2nc(C3CCOCC3)no2)CC1	i
N#Cc1ccc(COc2ccccc2C(N)=O)cc1	i
CC(=O)N/C(=C/c1ccccc1)C(=O)OC(C(N)=O)c1ccccc1 (stereo not given)	i
CN(C)c1ncc2c(n1)C(C)(C(=O)Nc1ccc(Cl)cc1)CCC2 (stereo not given)	35µM*
COCCn1c(CSCc2ccc(Cl)cc2Cl)n[nH]c1=S	i
O=C1CC2CCN(C(=O)c3cccc(Cl)c3)CC2CCN1 (stereo not given)	i
CN(C)[C@H]1CCN(Cc2cccc(C(=O)O)c2)C[C@H]1CCC(=O)O	i
CCN1C(=O)CCC2(C(=O)NCC3CC3)CCCC=C12 (stereo not given)	i
O=C(NCCc1ccc(Cl)cc1)c1nc(-c2cccnc2)c2cnccn12	25µM*
CC(C)(C)C(=O)/C=c1/[nH]c(=O)/c(=C/c2cccc3ccccc23)s1	i
Cc1ccc(-c2nnc(C3CN(C(=O)CC(C)C)CC34CCOCC4)o2)cc1 (stereo not given)	i
CCCCN(C)c1ccc(-c2n[nH]c(=O)c3ccccc23)cc1[N+](=O)[O-]	i
N#Cc1c(N2C(=O)CC(c3ccc4c(c3)OCO4)C3=C2CCCC3=O)sc2c1CCCCC2 (stereo not given)	i
Cc1oc2c(c1C(=O)NCc1cccnc1)CN(Cc1ccc(F)cc1)CC2	i
C=CC[N+](C)(C)CC#Cc1ccccc1	i
COc1ccccc1C1NC(=O)N(CC2CC2)C2=C1C(=O)OC2 (stereo not given)	i
COc1cccc(-c2cc(-c3c(C)noc3C)cc3c2C(=O)N(C)C3=O)c1OC	i
CC(NC(=O)CN1CSCC1=O)c1cccc(Cl)c1 (stereo not given)	i
COc1ccc(-c2[nH]nc3ncc(-c4ccc(C)cc4)nc23)cc1F	i
CN(C)Cc1nnc(C2CC(NC(=O)c3ccn(C)c(=O)c3)C2)n1C (stereo not given)	32µM*
CC1CN(Cc2coc(-c3cccc(F)c3)n2)CCO1 (stereo not given)	i
CC(C)NC(=O)CSCc1coc(-c2ccc(Cl)cc2)n1	i
COc1ccc(CNC(=O)c2noc(-c3ccc4c(c3)OCO4)n2)cc1	28µM*
C[C@@H]1CN(C(=O)c2cccc(-c3ncc[nH]3)c2)CC[C@@]1(O)C1CCOCC1	i
CN1CCC(NC(=O)c2ccc3c(c2)n(Cc2ccc(F)cc2)c(=O)c2ccnn23)CC1	28µM*

From PubChem BioAssay
